Experiment [1] can be described thus: binders of probe aFSTL3 on microarray, primary screen, stem cell growth factor project, biochemical, small-molecule microarray, fluorescence 635/667 (AID 1064).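 Further: measures binding of the biotinylated anti-FSTL3 antibody to printed compounds.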 The note with it: higher = more signal.
Experiment [2] is described as follows: binders from COS7 lysate, DM2A8 probe, primary screen, torsin A project, cell lysate, small-molecule microarray, fluorescence 635/667 (AID 1065). The note with it: higher = more signal, COS7 lysate expressing mutant human TOR1A.
Experiment [3] can be described thus: binders of probe aFGF2 on microarray, primary screen, stem cell growth factor project, biochemical, small-molecule microarray, fluorescence 635/667 (AID 1067).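 Further: measures binding of biotinylated aFGF2 protein to printed compounds on slides; z-score merges feature fluorescence and signal-to-noise across triplicate slides.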 The note with it: higher = more signal.
Experiment [4] can be described thus: binders of probe aFGF10 on microarray, primary screen, stem cell growth factor project, biochemical, small-molecule microarray, fluorescence 635/667 (AID 1071).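 Further: score merges 667 nm spot intensity and signal to noise from triplicate slides.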 The note with it: higher = more signal.
For experiment [5], the target named is Neurogenic locus notch homolog protein 2 (Homo sapiens) (UniProt Q04721). In words: Notch2 binders on small-molecule microarrays, primary screen, biochemical, small-molecule microarray, 635 nm fluorescence, stem cell growth factors (AID 1073). The note with it: Notch2 binding, higher = more signal.
Neurogenic locus notch homolog protein 2 (Homo sapiens), sequence (Q04721 whole entry, looked up, canonical isoform): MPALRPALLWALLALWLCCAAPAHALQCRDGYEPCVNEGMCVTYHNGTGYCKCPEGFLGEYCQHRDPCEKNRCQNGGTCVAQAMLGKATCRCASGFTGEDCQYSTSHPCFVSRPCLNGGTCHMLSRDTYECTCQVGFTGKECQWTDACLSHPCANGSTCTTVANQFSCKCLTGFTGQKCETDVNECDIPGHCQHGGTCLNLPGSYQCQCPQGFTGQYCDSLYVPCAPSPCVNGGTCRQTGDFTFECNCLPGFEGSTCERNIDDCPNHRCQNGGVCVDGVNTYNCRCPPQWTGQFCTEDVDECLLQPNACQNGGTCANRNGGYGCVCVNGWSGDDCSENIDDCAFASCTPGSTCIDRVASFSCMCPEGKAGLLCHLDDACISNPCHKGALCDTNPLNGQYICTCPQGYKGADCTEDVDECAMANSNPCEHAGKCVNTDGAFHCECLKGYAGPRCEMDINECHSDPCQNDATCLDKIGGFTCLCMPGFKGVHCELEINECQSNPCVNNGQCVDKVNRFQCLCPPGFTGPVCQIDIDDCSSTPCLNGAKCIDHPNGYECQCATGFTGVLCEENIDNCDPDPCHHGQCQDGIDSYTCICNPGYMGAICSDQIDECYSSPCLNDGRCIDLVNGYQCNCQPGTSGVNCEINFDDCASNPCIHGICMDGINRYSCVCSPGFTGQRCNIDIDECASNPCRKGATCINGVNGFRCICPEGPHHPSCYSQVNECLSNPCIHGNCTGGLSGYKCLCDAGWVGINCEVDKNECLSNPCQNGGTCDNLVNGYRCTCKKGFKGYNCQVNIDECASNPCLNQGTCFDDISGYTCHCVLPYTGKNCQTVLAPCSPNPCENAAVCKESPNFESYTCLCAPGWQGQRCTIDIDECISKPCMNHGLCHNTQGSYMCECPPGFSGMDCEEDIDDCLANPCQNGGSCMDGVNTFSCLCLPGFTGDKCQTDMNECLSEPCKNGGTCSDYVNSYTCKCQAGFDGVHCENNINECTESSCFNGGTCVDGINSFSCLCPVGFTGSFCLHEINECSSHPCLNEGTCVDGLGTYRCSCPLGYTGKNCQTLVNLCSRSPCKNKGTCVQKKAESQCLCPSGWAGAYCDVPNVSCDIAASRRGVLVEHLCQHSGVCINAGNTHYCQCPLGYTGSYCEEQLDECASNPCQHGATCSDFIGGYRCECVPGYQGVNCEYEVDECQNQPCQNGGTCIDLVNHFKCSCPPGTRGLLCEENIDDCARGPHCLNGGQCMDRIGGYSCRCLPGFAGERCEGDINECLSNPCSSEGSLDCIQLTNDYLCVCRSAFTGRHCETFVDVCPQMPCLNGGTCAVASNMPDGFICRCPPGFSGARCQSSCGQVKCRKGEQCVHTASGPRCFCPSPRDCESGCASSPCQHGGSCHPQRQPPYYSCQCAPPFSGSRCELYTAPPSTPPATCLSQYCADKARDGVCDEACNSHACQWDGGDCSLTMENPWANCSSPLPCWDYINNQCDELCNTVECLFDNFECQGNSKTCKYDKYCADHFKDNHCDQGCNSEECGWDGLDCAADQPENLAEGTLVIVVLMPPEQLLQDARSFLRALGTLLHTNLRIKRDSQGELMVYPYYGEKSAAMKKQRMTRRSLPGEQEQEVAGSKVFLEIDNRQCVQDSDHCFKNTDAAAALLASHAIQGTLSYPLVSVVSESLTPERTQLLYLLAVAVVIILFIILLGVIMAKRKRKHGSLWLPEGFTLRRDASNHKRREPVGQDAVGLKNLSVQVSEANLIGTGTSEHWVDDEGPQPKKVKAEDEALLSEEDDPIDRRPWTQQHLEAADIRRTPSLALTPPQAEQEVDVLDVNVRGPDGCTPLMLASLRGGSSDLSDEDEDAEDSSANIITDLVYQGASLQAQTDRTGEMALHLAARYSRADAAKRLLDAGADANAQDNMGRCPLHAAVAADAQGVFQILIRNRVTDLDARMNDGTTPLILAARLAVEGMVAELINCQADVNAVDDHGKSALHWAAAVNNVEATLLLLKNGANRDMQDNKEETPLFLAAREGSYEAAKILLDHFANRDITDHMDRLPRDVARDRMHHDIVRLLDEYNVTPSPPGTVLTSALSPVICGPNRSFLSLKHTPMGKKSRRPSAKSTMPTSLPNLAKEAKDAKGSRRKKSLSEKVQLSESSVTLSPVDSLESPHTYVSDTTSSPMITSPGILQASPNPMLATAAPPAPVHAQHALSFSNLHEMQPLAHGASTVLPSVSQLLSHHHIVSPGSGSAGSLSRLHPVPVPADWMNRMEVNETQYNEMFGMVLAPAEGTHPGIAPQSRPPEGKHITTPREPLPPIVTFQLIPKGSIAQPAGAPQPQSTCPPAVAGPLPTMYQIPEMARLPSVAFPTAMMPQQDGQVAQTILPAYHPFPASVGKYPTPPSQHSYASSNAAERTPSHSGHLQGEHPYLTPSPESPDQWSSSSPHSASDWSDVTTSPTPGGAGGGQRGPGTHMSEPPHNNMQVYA
Experiment [6] addresses Pro-neuregulin-1, membrane-bound isoform (Homo sapiens) (UniProt Q02297). In words: NRG1 binders on small-molecule microarrays, primary screen, psychiatric disease protein project, biochemical, small-molecule microarray, fluorescence 635/667 (AID 1075).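 Further: score combines 667 nm spot fluorescence with signal to noise.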 The note with it: NRG1 binding, 635 nm fluorescence, higher = more signal.
Experiment [7] relates to Neuregulin-1 EGF-like domain. The experiment is described as follows: binders of neuregulin-1 EGF-like domain, primary screen, biochemical, small-molecule microarray, 635 nm fluorescence (AID 1081).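 Further: binding of the protein to compounds printed on small-molecule microarray slides.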 The note with it: small-molecule microarray binding, higher = more signal.
Experiment [8] in a line: FRG1 promoter luciferase signal modulators, primary screen, FRG1 inhibition for FSHD, cell-based, C2C12 myotubes, firefly/Renilla luciferase, luminescence (AID 1084). The note with it: higher = more signal, called active from +8 up or from −8 down.
The nature of experiment [9]: binders of probe aFST on microarray, primary screen, stem cell growth factor project, biochemical, small-molecule microarray, fluorescence 635/667 (AID 1086).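 Further: score merges 667 nm fluorescence with signal-to-noise of each printed compound spot.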 The note with it: higher = more signal.
The nature of experiment [10]: binders of probe aHhip on microarray, primary screen, stem cell growth factor project, biochemical, small-molecule microarray, fluorescence 635/667 (AID 1087).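 Further: score merges spot fluorescence at 667nm with spot signal to noise ratio.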 The note with it: higher = more signal.

Active and inactive are the calls of the source.

Pro-neuregulin-1, membrane-bound isoform (Homo sapiens), sequence (Q02297 whole entry, looked up, the tested form may be a part, canonical isoform): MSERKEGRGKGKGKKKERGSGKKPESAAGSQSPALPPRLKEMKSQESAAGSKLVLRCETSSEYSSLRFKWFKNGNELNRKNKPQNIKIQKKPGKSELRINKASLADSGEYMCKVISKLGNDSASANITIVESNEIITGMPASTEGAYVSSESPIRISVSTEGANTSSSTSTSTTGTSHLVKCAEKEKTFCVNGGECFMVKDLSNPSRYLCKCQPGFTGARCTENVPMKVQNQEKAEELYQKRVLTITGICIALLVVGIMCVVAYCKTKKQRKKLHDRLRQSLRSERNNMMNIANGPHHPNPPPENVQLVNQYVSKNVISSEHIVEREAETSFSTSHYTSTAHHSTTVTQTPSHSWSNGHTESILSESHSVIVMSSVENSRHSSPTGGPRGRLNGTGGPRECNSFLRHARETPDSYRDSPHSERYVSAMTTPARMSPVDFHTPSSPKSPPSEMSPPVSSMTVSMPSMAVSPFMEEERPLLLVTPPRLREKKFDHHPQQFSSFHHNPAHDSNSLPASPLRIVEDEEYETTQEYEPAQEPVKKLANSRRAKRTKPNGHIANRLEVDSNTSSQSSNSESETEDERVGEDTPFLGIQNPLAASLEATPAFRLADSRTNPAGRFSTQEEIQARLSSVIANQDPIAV

`CON=C1[C@H]2CCn3c(=O)n(-c4ccccc4)c(=O)n3[C@H]2[C@H](O)[C@@H]2O[C@H]12`: the composite z-score in [1] was -0.39; in experiment [2] it was 0.135; in experiment [3] it was -0.0533; in [4], 0.383; in experiment [5], 0.41; in [6] it was 0.0959. The composite z-score in [7] was 0.561; in experiment [9], 0.17; in [10], -0.199. In addition, in [8], the z-score is -1.17 (inactive).
In the case of `CC(=O)O[C@H]1C2=CO[C@H](C)[C@H]3[C@H]4C5=C([C@H](O)[C@H]6O[C@H]6C5=O)[C@H](OC4C)[C@@]23C(=O)[C@@H]2O[C@@H]21` (stereo not given in full), the composite z-score was -0.186 in [1]; 0.0382 in [2]; -0.0724 in [3]; 0.705 in experiment [4]; 0.673 in experiment [5]; 0.435 in experiment [6]. Besides, the figures for the composite z-score in experiment [7], in [9] and in [10] were 1.01, 0.163 and 0.154, respectively. Also, in [8], the z-score was -3.35 (inactive).
With `CO[C@@H]1C=CCC(=O)N2CCC[C@H]2C(=O)OC[C@@H](C)C(=O)OC[C@H]1C`, the composite z-score was -0.605 in experiment [1]; 1.7 in [2]; -0.159 in experiment [3]; 0.492 in [4]; 0.156 in experiment [5]; -0.582 in [6]. The composite z-score in experiment [7] amounted to 0.477; in [9] it was 0.274; in [10], 0.238. Besides, the z-score in [8] was -1.15 (inactive).
Consider `CCCNC(=O)OC[C@H]1O[C@H](CCON=C(C)CCN2CCc3nc(CC)c(CC)cc3C2)C=C[C@@H]1Oc1ccc(OC)cc1`, for which the composite z-score is -0.343 in [1]; 1.59 in experiment [2]; -0.129 in [3]; -0.0187 in experiment [4]; 0.0329 in [5]; 0.51 in [6]. Besides, the composite z-score is 0.428 in experiment [7], -0.0665 in experiment [9] and 0.5 in experiment [10]. For the same molecule, the z-score in experiment [8] was 0.31 (inactive).
With `COc1ccc(O[C@@H]2[C@H](O)CO[C@@H]2C=Cc2ccccc2)cc1`, the composite z-score in experiment [1] was -0.277; in experiment [2] it was 0.232; in [3], -0.0482; in experiment [4], 0.336; in experiment [5] it was -0.0587; in experiment [6] it was 0.46. Moreover, the composite z-score stood at 0.102 in [7], 0.0116 in experiment [9] and 0.281 in experiment [10]. Moreover, the z-score in experiment [8] was -0.136 (inactive).
For the molecule `CCOC(=O)NN=C1C[C@@H](O)[C@@H](O)[C@@H]2[C@@H]3C(=O)N(C(C)(C)C)C(=O)[C@@H]3CC[C@H]12`, the composite z-score was -0.306 in experiment [1]; 0.367 in experiment [2]; -0.163 in experiment [3]; 0.255 in experiment [4]; 0.444 in [5]; -0.135 in experiment [6]. Also, the composite z-score in [7] came to 0.603; in experiment [9], 0.497; in experiment [10], 0.0401. In addition, in experiment [8], the z-score is -0.848 (inactive).
As for `CC(C)=CCCC(C)=CCON=C1C[C@@H](O)[C@@H](O)[C@@H]2[C@@H]3C(=O)N(C4CCCCC4)C(=O)[C@@H]3CC[C@@H]12`, the composite z-score in experiment [1] is 1.18; in experiment [2] it was 0.76; in [3], -0.132; in [4], 0.332; in [5] it was -0.0557; in [6] it was -0.148. For the same molecule, the composite z-score in [7] was 0.598; in [9], 0.0152; in experiment [10] it was -0.374. The z-score in experiment [8] is 0.735 (inactive).
Take `C=CC[C@@H]1C=C[C@H](ON=C(C)CCN2CCc3nc(-c4ccccc4)c(-c4ccccc4)cc3C2)[C@@H](CO)O1`: the composite z-score in [1] is -0.374; in experiment [2] it was 1.11; in [3], -0.2; in [4] it was 0.34; in experiment [5], 0.65; in [6] it was 0.464. For the same molecule, the composite z-score in [7] is 0.942; in experiment [9] it was 0.197; in experiment [10] it was 0.0393. In experiment [8], the z-score is 1.23 (inactive).
As to `O=C1OCCC=C1C(O)CCc1ccccc1` (stereo not given), the composite z-score in experiment [1] is -0.209; in experiment [2], 0.652; in [3], -0.0885; in [4] it was 0.37; in experiment [5], 0.327; in experiment [6], -0.192. The composite z-score in [7] was 0.375; in experiment [9], 0.285; in [10], -0.0645. Further, the z-score in [8] is 0.667 (inactive).
With `CC(CCN1CCCCc2nc(C)c(C)cc21)=NOC[C@@H](O)COCc1ccco1`, the composite z-score in [1] was -0.471; in experiment [2], 2.6; in experiment [3] it was -0.242; in experiment [4], 0.0106; in experiment [5], 0.296; in [6] it was -1.03. Also, the composite z-score in experiment [7] worked out at 0.298; in experiment [9], 0.193; in experiment [10], 0.259. Besides, the z-score in [8] was -0.0255 (inactive).
On to `CC(CCC(=O)OC[C@H]1O[C@H](C#Cc2ccccc2)C=C[C@@H]1Oc1ccc(C)cc1)=NO[C@H](C)c1cn([C@H](CO)Cc2ccccc2)nn1`, for which the composite z-score in [1] is -0.544; in [2], -0.0618; in experiment [3] it was -0.122; in experiment [4] it was 0.191; in experiment [5], 0.369; in [6], 0.527. The composite z-score in [7] is 0.529; in [9], 0.337; in [10], -0.211. In addition, the z-score in experiment [8] is 0.546 (inactive).
With `CCN1C(=O)[C@H]2[C@H]3[C@H](O)[C@H](O)CC(=NOCC(C)C)[C@@H]3CC[C@H]2C1=O`, the composite z-score in experiment [1] was -0.596; in experiment [2], 0.217; in experiment [3] it was -0.142; in experiment [4], 0.361; in experiment [5], 1.23; in [6] it was 0.42. In addition, the composite z-score in experiment [7] turned out to be 0.336; in experiment [9] it was 0.124; in [10], 0.465. Further, the z-score in experiment [8] is 0.0163 (inactive).

(Values after PubChem BioAssay.)
